Test results taken from PubChem BioAssay (NCI).
This is part of a sample that, as a whole, favours compounds with a hit. Of some 83,000 tested, about 20% had one in any assay.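 Note: values are percent growth. 100 is the growth of untreated cells, values between 100 and 0 indicate rising inhibition; between -100 and 0 indicates cell death.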 Calls of active or inactive are those of the source. The calls were made as follows: active = growth percent below 10; inactive = the rest.

Tested on: HCT-116 colon
Assay: NCI-60 one-dose screen, 48 h (100 = growth as untreated, 0 = no growth, -100 = all killed)
Details: 10 µM

SMILES | growth
CCN1CCN(Cc2ccc(C(=O)Nc3cccc(-c4cn(-c5ccc6oc(=O)ccc6c5)nn4)c3)cc2C(F)(F)F)CC1 | -100% (active)
CN1C(=O)N(C)C2SC(N/N=C/c3cccs3)=NC21 (centres undefined) | 28.2% (inactive)
CC(=O)Nc1ccc(-c2cn(-c3cccc(C(=O)Nc4cc(CN5CCOCC5)cc(C(F)(F)F)c4)c3)nn2)cn1 | -56.1% (active)
Cc1cc(C)cc(Oc2cccc(-c3c(C)nnn3C3CCN(CCN(C)C)CC3)n2)c1 | 15.2% (inactive)
CC1=C(c2cc(-c3ccc(Cl)cc3)c(C#N)c(N)n2)C(c2ccccc2)NC(=S)N1 (centres undefined) | -18.8% (active)
Cc1ccc(-c2nc3ccc(C(=O)N=Nc4c(O)[nH]c5ccc(Br)cc45)cc3[nH]2)cc1 | 26.3% (inactive)
O=C(Nc1ccc(I)cc1F)c1cc(-c2ccc(F)cc2F)ccc1O | 17.2% (inactive)
CN1CCc2c(sc3ncnc(N/N=C/c4ccc5ccccc5c4)c23)C1 | -13.2% (active)
COc1cc2c3c(n(CCCN4CCOCC4)c(=O)c2cc1OC)-c1nc2c(cc1C3=O)OCO2 | 15.6% (inactive)
Cn1c(O)c(N=Nc2nc(-c3cc4ccccc4oc3=O)cs2)c2cc(Br)ccc21 | 48.9% (inactive)
COc1ccc(CCN2C(=O)/C(=C/c3csc(C#N)n3)SC2=S)cc1OC | -69.1% (active)
COc1ccc2c3nc4cc(C)c(C)cc4nc3n(CCN(C)C)c2c1 | -61.1% (active)
C=C1CCC2C3(C)COC(c4c(F)cccc4F)OC3CCC2(C)C1CC(O)C1=CCOC1=O (centres undefined) | -31.2% (active)
Cc1cccc2cc(-c3cc(-c4ccccc4)nc(=S)[nH]3)c(Cl)nc12 | 83.3% (inactive)
COc1ccc(/C=C/C(=O)c2ccc(N3CCN(C)CC3)cc2)c(C(F)(F)F)c1 | 11.4% (inactive)
Cc1cccc(NC(=O)CSc2nc3ccc(F)cc3c(=O)n2-c2ccc(Cl)cc2)c1C | 44.8% (inactive)
CC1(c2ccccc2)NC(=O)N(CC(=O)Nc2ccc(C(=O)/C=C/C=C/c3ccccc3)cc2)C1=O (centres undefined) | 27.1% (inactive)
CCOP(=O)(OCC)O[C@H]1CC[C@]2(C)[C@H]3CC[C@@H]4[C@@H]([C@](C)(O)CCC=C(C)C)CC[C@@]4(C)[C@]3(C)CC[C@H]2C1(C)C | 9.92% (active)
COc1cccc(-c2ccnc(/N=C(\N)Nc3ccc(S(=O)(=O)Nc4nc(C)cc(C)n4)cc3)n2)c1 | 103% (inactive)
COc1ccc2[nH]c(=O)c(CSc3cccc(N)c3)cc2c1 | 52.5% (inactive)
C/C(=N\N=C\c1ccc(Cl)c([N+](=O)[O-])c1)c1ccc2c(c1)Nc1ccccc1S2 | 19.4% (inactive)
COc1cc(-c2nc3cc(Cl)c(Cl)cc3[nH]2)ccc1OCc1nnc(-c2ccc(Br)cc2)o1 | 2.89% (active)
O/N=C(\CSc1nnc(-c2c[nH]c3ccccc23)n1-c1ccccc1)c1ccc(Cl)cc1 | 0.742% (active)
CCOc1ccc(Nc2nc3ccccc3nc2Nc2ccc(OCC)cc2)cc1 | 17.8% (inactive)
